Test results: PubChem BioAssay
For some assays here: Measured potencies and affinities stand elsewhere. Calls of active or inactive are those of the source. Unless noted, the rule behind the calls is not given here.

What was measured:
[1] = antimalarial activity against Dd2 strain (AID 2302;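 active = growth inhibition above 50% at the single 2 µM test dose, taken to imply half-maximal potency below 2 µM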;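 note: 0% = DMSO untreated growth and 100% = chloroquine plus artemisinin killed control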); settings: P. falciparum Dd2 in RBCs, LDH growth readout, 72 h; at 2 µM; active compounds read high
[2] = human hepatoma cell viability loss – ATP luminescence, cytotoxicity control for P. falciparum antimalarial project, primary screen (AID 2303;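 active = inhibition above 50%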;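 note: 0% = DMSO wells and 100% = digitonin-killed cells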); settings: HepG2 viability, 24-48 h, at 10 µM, active compounds read high
[3] = target: L-lactate dehydrogenase (Plasmodium falciparum (isolate CDC / Honduras)) (UniProt Q27743); assay: PfLDH activity inhibition – cell lysate, 3D7 strain, counter-screen for P. falciparum growth inhibition project (AID 2304);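 note: 0% = vehicle and 100% = reference inhibitor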; settings: P. falciparum 3D7 crude extract, LDH APAD/NBT absorbance; at 2 µM; active compounds read high
[4] = inhibition of 3D7 malaria parasite growth – strain 3D7 (AID 2306);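 note: 0% = DMSO wells and 100% = chloroquine plus artemisinin control wells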; settings: P. falciparum 3D7 erythrocytic growth, LDH absorbance, 72 h; at 2 µM; active compounds read high
[5] = target: Calcium-dependent protein kinase 1 (Plasmodium falciparum (isolate 3D7)) (UniProt P62344); assay: PfCDPK1 kinase inhibitors, biochemical, TCAMS library (AID 1159585; cut-off not given, nearly all actives have IC50 up to about 0.98 µM;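 note: inhibitors leave more ATP so luminescence rises with inhibition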); settings: recombinant PfCDPK1, Kinase-Glo ATP depletion luminescence
[6] = target: Plasmodium falciparum protein kinase 6 (PK6, PF3D7_1337100) (UniProt Q8IDW1); assay: PfPK6 kinase inhibitors, biochemical, TCAMS library (AID 1159586); settings: recombinant PfPK6, Kinase-Glo ATP depletion luminescence
[7] = target: Protein kinase 7 (PK7), Plasmodium falciparum 3D7 (PF3D7_0213400) (UniProt Q7YTF7); assay: inhibition of Plasmodium PK7 catalytic activity – biochemical, TCAMS antimalarial set, Kinase-Glo luminescence (AID 1159587); settings: recombinant PfPK7, Kinase-Glo ATP depletion luminescence
[8] = target: Calcium-dependent protein kinase 4 (Plasmodium falciparum (isolate 3D7)) (UniProt Q8IBS5); assay: PfCDPK4 kinase inhibitors, biochemical, TCAMS library (AID 1159588; cut-off not given, nearly all actives have IC50 up to about 0.91 µM); settings: recombinant PfCDPK4, Kinase-Glo ATP depletion luminescence
Chain of Calcium-dependent protein kinase 4 (Plasmodium falciparum (isolate 3D7)) (Q8IBS5 whole entry, looked up): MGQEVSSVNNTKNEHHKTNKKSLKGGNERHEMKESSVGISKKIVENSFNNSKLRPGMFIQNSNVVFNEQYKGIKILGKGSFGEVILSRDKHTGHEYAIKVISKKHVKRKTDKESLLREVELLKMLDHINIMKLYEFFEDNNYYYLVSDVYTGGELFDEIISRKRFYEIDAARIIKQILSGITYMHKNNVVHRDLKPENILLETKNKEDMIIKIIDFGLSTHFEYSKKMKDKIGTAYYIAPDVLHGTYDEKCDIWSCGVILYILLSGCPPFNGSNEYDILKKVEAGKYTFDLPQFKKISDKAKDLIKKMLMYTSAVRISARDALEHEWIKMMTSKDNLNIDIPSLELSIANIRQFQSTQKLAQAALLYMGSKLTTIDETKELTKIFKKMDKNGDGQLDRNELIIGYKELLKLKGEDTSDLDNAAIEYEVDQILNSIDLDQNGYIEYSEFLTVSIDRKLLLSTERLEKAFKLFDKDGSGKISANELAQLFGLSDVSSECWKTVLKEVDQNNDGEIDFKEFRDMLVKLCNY

Chain of Plasmodium falciparum protein kinase 6 (PK6, PF3D7_1337100) (Q8IDW1 1-305): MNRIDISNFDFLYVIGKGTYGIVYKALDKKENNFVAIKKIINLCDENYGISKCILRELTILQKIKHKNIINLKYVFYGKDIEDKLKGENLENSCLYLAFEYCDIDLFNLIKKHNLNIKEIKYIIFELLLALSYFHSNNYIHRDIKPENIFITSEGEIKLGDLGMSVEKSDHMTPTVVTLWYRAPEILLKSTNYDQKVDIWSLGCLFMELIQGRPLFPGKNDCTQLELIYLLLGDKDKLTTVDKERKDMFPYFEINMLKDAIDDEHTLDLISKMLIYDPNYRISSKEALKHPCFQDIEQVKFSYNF
Chain of Protein kinase 7 (PK7), Plasmodium falciparum 3D7 (PF3D7_0213400) (Q7YTF7 1-343): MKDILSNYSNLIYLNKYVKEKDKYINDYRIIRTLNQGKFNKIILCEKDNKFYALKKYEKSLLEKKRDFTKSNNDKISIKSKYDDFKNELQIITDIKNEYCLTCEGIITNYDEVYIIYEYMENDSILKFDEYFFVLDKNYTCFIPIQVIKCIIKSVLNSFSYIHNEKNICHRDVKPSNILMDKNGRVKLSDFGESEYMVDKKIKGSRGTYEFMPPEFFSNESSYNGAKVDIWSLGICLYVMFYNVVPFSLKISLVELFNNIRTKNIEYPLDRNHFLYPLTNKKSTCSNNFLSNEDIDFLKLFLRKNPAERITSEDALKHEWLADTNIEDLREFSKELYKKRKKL
Chain of Calcium-dependent protein kinase 1 (Plasmodium falciparum (isolate 3D7)) (P62344 whole entry, looked up): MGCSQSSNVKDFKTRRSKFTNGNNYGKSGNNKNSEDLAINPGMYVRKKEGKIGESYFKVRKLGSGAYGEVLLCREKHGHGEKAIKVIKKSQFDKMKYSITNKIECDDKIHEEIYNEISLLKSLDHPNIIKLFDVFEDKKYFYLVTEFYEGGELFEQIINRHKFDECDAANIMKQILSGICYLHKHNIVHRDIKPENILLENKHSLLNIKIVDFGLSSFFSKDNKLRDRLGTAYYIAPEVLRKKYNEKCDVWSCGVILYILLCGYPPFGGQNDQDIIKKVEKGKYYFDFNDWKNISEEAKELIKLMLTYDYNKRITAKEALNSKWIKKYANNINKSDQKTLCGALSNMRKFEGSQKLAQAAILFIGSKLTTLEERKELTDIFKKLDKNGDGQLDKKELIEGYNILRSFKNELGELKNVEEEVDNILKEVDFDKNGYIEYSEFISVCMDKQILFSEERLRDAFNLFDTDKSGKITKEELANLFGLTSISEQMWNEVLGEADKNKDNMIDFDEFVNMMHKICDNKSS
Chain of L-lactate dehydrogenase (Plasmodium falciparum (isolate CDC / Honduras)) (Q27743 whole entry, looked up): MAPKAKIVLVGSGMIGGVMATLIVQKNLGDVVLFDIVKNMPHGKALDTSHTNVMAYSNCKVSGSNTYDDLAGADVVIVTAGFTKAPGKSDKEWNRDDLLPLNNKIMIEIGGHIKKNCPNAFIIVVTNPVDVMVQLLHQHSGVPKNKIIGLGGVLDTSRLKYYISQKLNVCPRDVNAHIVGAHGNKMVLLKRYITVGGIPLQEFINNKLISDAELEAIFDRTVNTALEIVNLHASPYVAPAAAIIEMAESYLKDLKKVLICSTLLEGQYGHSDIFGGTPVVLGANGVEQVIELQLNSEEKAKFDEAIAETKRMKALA

Cc1c(CNCCCNc2nc3ccccc3[nH]2)[nH]c2cc(Cl)cc(Cl)c12
active: inhibition [2] 59% | growth inhibition [4] 101%
inactive: growth inhibition [1] -1% | inhibition [3] -6% | outcome [5] | outcome [6] | outcome [7] | outcome [8]

COc1ccc(N2C(N)=NC(N)=NC2(C)C)cc1
inactive: growth inhibition [1] 29% | inhibition [2] 0% | inhibition [3] 4% | outcome [5] | outcome [6] | outcome [7] | outcome [8]
active: growth inhibition [4] 94%

N=c1sc2ccccc2n1CC(O)c1ccc(Cl)c(Cl)c1 (stereo unspecified)
inactive: inhibition [2] 4% | inhibition [3] -2% | outcome [5] | outcome [6] | outcome [7] | outcome [8]
active: growth inhibition [1] 74% | growth inhibition [4] 99%

O=C(Nc1ccccc1)N(Cc1cccc(-c2cccc(CNCCc3ccccc3)c2)c1)C1CCN(Cc2ccccc2)CC1
active: growth inhibition [1] 87% | inhibition [2] 100% | growth inhibition [4] 100%
inactive: inhibition [3] 1% | outcome [5] | outcome [6] | outcome [7] | outcome [8]

Cc1cc(NC2CCN(Cc3ccccc3)CC2)nc(NCCCCc2ccccc2)n1
inactive: inhibition [3] 2% | outcome [5] | outcome [6] | outcome [7] | outcome [8]
active: growth inhibition [1] 60% | inhibition [2] 65% | growth inhibition [4] 100%

Clc1ncccc1-c1nc(NCCC(c2ccccc2)c2ccccc2)no1
inactive: inhibition [2] 12% | inhibition [3] 3% | outcome [5] | outcome [6] | outcome [7] | outcome [8]
active: growth inhibition [1] 82% | growth inhibition [4] 94%

Cc1cccc2[nH]c(-c3cccc(-c4cccc(CNCc5cnn(-c6ccccc6)n5)c4)c3)nc12
active: growth inhibition [4] 99%
inactive: growth inhibition [1] 38% | inhibition [2] 12% | inhibition [3] 1% | outcome [5] | outcome [6] | outcome [7] | outcome [8]

CC1CN(c2ccc(NC(=O)c3ccsc3)cc2C(=O)N2CCN(Cc3ccc(C(C)(C)C)cc3)CC2)CC(C)O1 (stereo unspecified)
inactive: inhibition [2] 12% | inhibition [3] 7% | outcome [5] | outcome [6] | outcome [7] | outcome [8]
active: growth inhibition [1] 80% | growth inhibition [4] 90%

Cc1ccc2cc(C3NC(=O)c4ccccc4N3)c(Cl)nc2c1 (stereo unspecified)
active: growth inhibition [4] 91%
inactive: growth inhibition [1] 38% | inhibition [2] -6% | inhibition [3] 1% | outcome [5] | outcome [6] | outcome [7] | outcome [8]

Nc1c2ccccc2nc2cc([N+](=O)[O-])ccc12
inactive: growth inhibition [1] 26% | inhibition [3] -1% | outcome [5] | outcome [6] | outcome [7] | outcome [8]
active: inhibition [2] 92% | growth inhibition [4] 98%

Cc1cc(Cl)ccc1N(Cc1ccccc1)c1ccnc(Cl)n1
active: growth inhibition [1] 98% | growth inhibition [4] 97%
inactive: inhibition [2] 16% | inhibition [3] 2% | outcome [5] | outcome [6] | outcome [7] | outcome [8]

Cc1cc(NC(=O)c2cc(Br)ccc2Cl)n(-c2nc(C)c(C)c(=O)[nH]2)n1
active: growth inhibition [1] 83% | inhibition [2] 54% | growth inhibition [4] 91%
inactive: inhibition [3] -2% | outcome [5] | outcome [6] | outcome [7] | outcome [8]

COc1ccccc1CCNc1nc(C)cc(N[C@@H](Cc2ccccc2)C(=O)NCCCOC(C)C)n1
active: growth inhibition [4] 99%
inactive: growth inhibition [1] 32% | inhibition [2] 10% | inhibition [3] -1% | outcome [5] | outcome [6] | outcome [7] | outcome [8]

COc1ccc(CC(=O)Nc2ccc(-c3cccc(-c4nc5c(C)cccc5[nH]4)c3)cc2)cc1O
active: growth inhibition [4] 96%
inactive: growth inhibition [1] 30% | inhibition [2] 6% | inhibition [3] 4% | outcome [5] | outcome [6] | outcome [7] | outcome [8]

O=C(N[C@@H](Cc1cc(F)cc(F)c1)[C@H](O)CNCc1cccc(C(F)(F)F)c1)c1cc(C2CCCC2)cc(N2CCCC2=O)c1
active: growth inhibition [4] 95%
inactive: growth inhibition [1] 45% | inhibition [2] 37% | inhibition [3] -3% | outcome [5] | outcome [6] | outcome [7] | outcome [8]

Cc1cc(-c2ccc(CNCc3ccsc3)cc2)ccc1S(=O)(=O)NCCN1CCCC1
active: inhibition [2] 57% | growth inhibition [4] 99%
inactive: growth inhibition [1] 49% | inhibition [3] -1% | outcome [5] | outcome [6] | outcome [7] | outcome [8]

CCCc1nc2c(N3CC(NC(=O)/C=C/c4ccccc4)C3)cccc2n1C1CC1
inactive: inhibition [2] 1% | inhibition [3] 0% | outcome [5] | outcome [6] | outcome [7] | outcome [8]
active: growth inhibition [1] 68% | growth inhibition [4] 83%

Cc1cc(C(F)(F)F)n2nc(C(=O)N(C)Cc3cncn3Cc3ccc(F)cc3)cc2n1
active: growth inhibition [1] 96% | growth inhibition [4] 101%
inactive: inhibition [2] -1% | inhibition [3] 0% | outcome [5] | outcome [6] | outcome [7] | outcome [8]

Cc1cn(CC(=O)Nc2cccc(-c3cccc(-c4nc5ccc(C(F)(F)F)cc5[nH]4)c3)c2)c(=O)[nH]c1=O
inactive: inhibition [2] 15% | inhibition [3] -1% | outcome [5] | outcome [6] | outcome [7] | outcome [8]
active: growth inhibition [1] 51% | growth inhibition [4] 92%

CCOC(=O)CCc1cc(F)c(F)c(OC[C@H](O)CNC(C)(C)C(O)c2ccc3ccccc3c2)c1 (stereo partly specified)
inactive: inhibition [2] 12% | inhibition [3] -4% | outcome [5] | outcome [6] | outcome [7] | outcome [8]
active: growth inhibition [1] 92% | growth inhibition [4] 99%

O=C(/C=C/c1ccc(Cl)c(Cl)c1)NCCCCCN1CCCC(CNC(=O)Nc2ccc(Oc3ccccc3)cc2)C1 (stereo unspecified)
active: growth inhibition [4] 99%
inactive: growth inhibition [1] 6% | inhibition [2] 26% | inhibition [3] -2% | outcome [5] | outcome [6] | outcome [7] | outcome [8]

O=C(Nc1ccc(Cl)cc1)c1cccc(S(=O)(=O)NC2CCN(CC3CCCCC3)CC2)c1
active: inhibition [2] 67% | growth inhibition [4] 92%
inactive: growth inhibition [1] 11% | inhibition [3] 0% | outcome [5] | outcome [6] | outcome [7] | outcome [8]

COc1ccc2nccc([C@@H](O)CN3CCC(NC(=O)c4cc5cccnc5[nH]4)CC3)c2c1
inactive: growth inhibition [1] 6% | inhibition [2] -8% | inhibition [3] 2% | outcome [5] | outcome [6] | outcome [7] | outcome [8]
active: growth inhibition [4] 94%

O=c1c2ccc(F)cc2sn1-c1ccc(Cl)cc1
active: growth inhibition [4] 98%
inactive: growth inhibition [1] 11% | inhibition [2] 8% | inhibition [3] -2% | outcome [5] | outcome [6] | outcome [7] | outcome [8]

NC1=NC(c2ccccc2)N(c2ccc(Cl)c(Cl)c2)C(N)=N1 (stereo unspecified)
active: growth inhibition [4] 94%
inactive: growth inhibition [1] 0% | inhibition [2] 13% | inhibition [3] -2% | outcome [5] | outcome [6] | outcome [7] | outcome [8]

NC1CCN(Cc2cccc(-c3csc(-c4nc5ccccc5[nH]4)c3)c2)C1 (stereo unspecified)
active: growth inhibition [4] 99%
inactive: growth inhibition [1] 10% | inhibition [2] 10% | inhibition [3] 2% | outcome [5] | outcome [6] | outcome [7] | outcome [8]

CN(C)CCN(Cc1ccccc1-c1ccc(CNCCc2ccccc2)cc1)C(=O)NC1CCCCC1
active: growth inhibition [1] 89% | inhibition [2] 98% | growth inhibition [4] 88%
inactive: inhibition [3] -1% | outcome [5] | outcome [6] | outcome [7] | outcome [8]

O=C(Nc1cccc(C(F)(F)F)c1)c1cccc(S(=O)(=O)NCC2CCCN(Cc3ccccc3)C2)c1 (stereo unspecified)
active: growth inhibition [4] 94%
inactive: growth inhibition [1] 3% | inhibition [2] 17% | inhibition [3] 2% | outcome [5] | outcome [6] | outcome [7] | outcome [8]

COc1cc2c(cc1COc1ccccc1)CCN1Cc3cc(OC)c(OC)cc3CC21 (stereo unspecified)
inactive: inhibition [2] -1% | inhibition [3] 2% | outcome [5] | outcome [6] | outcome [7] | outcome [8]
active: growth inhibition [1] 84% | growth inhibition [4] 99%

O=C(CSc1nccn1C1CCCC1)Nc1cc(C(F)(F)F)ccc1Cl
inactive: inhibition [2] -4% | inhibition [3] -2% | outcome [5] | outcome [6] | outcome [7] | outcome [8]
active: growth inhibition [1] 94% | growth inhibition [4] 96%

O=C(Cc1ccc(F)cc1)NC1CCN(c2ccnc3cc(Cl)ccc23)C1 (stereo unspecified)
active: growth inhibition [1] 85% | growth inhibition [4] 99%
inactive: inhibition [2] -1% | inhibition [3] 1% | outcome [5] | outcome [6] | outcome [7] | outcome [8]

CC1(C)CCC(C)(C)c2c1ccc(C1CCN(CCCCNC(=O)c3ccc(-c4ccc(Cl)cc4)cc3)CC1)c2O
inactive: inhibition [3] -2% | outcome [5] | outcome [6] | outcome [7] | outcome [8]
active: growth inhibition [1] 72% | inhibition [2] 100% | growth inhibition [4] 102%

COc1cc(C)nc2ccc(NC(=O)c3cc(C(F)(F)F)cc(C(F)(F)F)c3)cc12
inactive: inhibition [2] 16% | inhibition [3] 0% | outcome [5] | outcome [6] | outcome [7] | outcome [8]
active: growth inhibition [1] 99% | growth inhibition [4] 101%

CN(CCN)Cc1ccc(-c2ccc(-c3nc4ccc(F)cc4[nH]3)s2)cc1
active: growth inhibition [1] 81% | growth inhibition [4] 96%
inactive: inhibition [2] 31% | inhibition [3] -1% | outcome [5] | outcome [6] | outcome [7] | outcome [8]

CON(CCCN(C)C)C(=N)N
inactive: growth inhibition [1] -4% | inhibition [2] 3% | inhibition [3] 1% | outcome [5] | outcome [6] | outcome [7] | outcome [8]
active: growth inhibition [4] 92%

O=c1cc(NCCCN(Cc2cc3c(Cl)cc(Cl)cc3[nH]2)Cc2cc3c(Cl)cc(Cl)cc3[nH]2)[nH]c2ccccc12
inactive: inhibition [2] 23% | inhibition [3] -6% | outcome [5] | outcome [6] | outcome [7] | outcome [8]
active: growth inhibition [1] 80% | growth inhibition [4] 87%

CC(Cc1ccc(NC(=O)c2ccc(CC(C)NCc3ccc(Cl)c(Cl)c3)cc2)cc1)NCCc1cccc(Cl)c1 (stereo unspecified)
active: growth inhibition [4] 92%
inactive: growth inhibition [1] 33% | inhibition [2] 26% | inhibition [3] 4% | outcome [5] | outcome [6] | outcome [7] | outcome [8]
